Reference: PubChem BioAssay AID485275 (NMMLSC, 2010)
Hit rate of the full screen: of about 330,000 compounds, about 1,400 (0.42%) were called active. Many of the other results were omitted from the sample, so actives are more common in it than they were. Values without a mark were called inactive.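 The calls were made as follows: active = plate passing quality check with inhibition over a set limit, or well fluorescence over plate mean plus 4 SD; inactive = the rest.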

test: inhibitors of Candida efflux pumps in yeast, primary screen, S. cerevisiae, Nile Red, multiplex (AID 485275);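 also: Nile Red retained in pooled yeast measured as flow cytometry median fluorescence; 0% = buffer negative control and 100% = Enniatin B positive control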; settings: S. cerevisiae Candida pump triplex, at 10 µM, stronger effect = higher value

With Cn1nnnc1SCC(=O)Nc1ccccc1C(=O)NC1CC1 as the compound, how does the inhibition read?
Its inhibition is 0%.

With Nc1ccc2nc3c(=O)[nH]c(=S)[nH]c3nc2c1 as the compound, how does the inhibition read?
Its inhibition is 0.97% (active).

Which inhibition does the source give for COc1ccccc1/C=C/C=N/n1c(-c2ccc(Cl)cc2Cl)n[nH]c1=S here?
The inhibition was 0.42% (active).

For CC1CCCC(N2CCN(C(=O)c3ccc(F)cc3)CC2)C1 (stereo not given), which inhibition is on record?
The inhibition was -0.1%.

Which inhibition does the source give for CN(C)c1nc2n(c(=O)n1)CCO2 here?
Its inhibition is 0.06%.

Which inhibition does the source give for CCOC(=O)c1c(NC(=O)C2(C)Cc3ccccc3C(=O)O2)sc2c1CCCC2 (stereo not given) here?
The inhibition was 0.15%.

With CC12CCC(C(=O)N(NC(=O)c3ccccc3O)C1=O)C2(C)C (stereo not given) as the compound, how does the inhibition read?
The inhibition was -0.08%.

For CCCc1nnc(SCC(=O)Nc2ccc(C(=O)OCC)cc2)o1, which inhibition is on record?
Its inhibition is 2.83% (active).

Which inhibition does the source give for CCn1c(SC(C)C(=O)Nc2ccc(N3CCOCC3)cc2)nnc1-c1ccco1 (stereo not given) here?
Its inhibition is 0.21%.

Which inhibition does the source give for CC(=O)C1(C)N(O)C(C)(C)C(c2cccs2)=[N+]1[O-] (stereo not given) here?
Its inhibition is -0.09%.

With Nc1ccc(N=Nc2ccccc2Cl)c(N)n1 as the compound, how does the inhibition read?
Its inhibition is 0.15%.

For CCCN(CC(=O)Nc1ccccc1C)C(=O)c1ccc2[nH]c3c(c2c1)CC(C)CC3 (stereo not given), which inhibition is on record?
The inhibition was 0.26%.

Which inhibition does the source give for COc1ccc(C2/C(=C(/O)c3ccc4c(c3)CC(C)O4)C(=O)C(=O)N2Cc2ccncc2)cc1 (stereo not given) here?
The inhibition was 0.59%.

Which inhibition does the source give for CCN(CC(=O)Nc1cccc(S(N)(=O)=O)c1)Cc1nc2ccccc2c(=O)[nH]1 here?
Its inhibition is -0.01%.

Which inhibition does the source give for COCCOC1CCN(C(=O)c2ccc(OC)c(OC3CCN(C(C)C)CC3)c2)CC1 here?
Its inhibition is -0.1%.

Which inhibition does the source give for COc1ccc(OC)c(-n2nnnc2SCC(=O)Nc2cc(C)ccc2OC)c1 here?
The inhibition was -0.01%.

For CN1CCN(Cc2c(C(=O)N3CCc4ccccc4C3)nc3ccc(Cl)cn23)CC1, which inhibition is on record?
The inhibition was 0.16%.

With O=C(Cc1ccccc1Cl)N1CCN(c2ccccn2)CC1 as the compound, how does the inhibition read?
Its inhibition is -0.02%.

With Cc1noc(C)c1COc1ccc2ccc(=O)oc2c1 as the compound, how does the inhibition read?
Its inhibition is 0.13%.

Which inhibition does the source give for COc1ccccc1C1CCN(c2ccc([N+](=O)[O-])cn2)CC1 here?
The inhibition was 0.16%.

With Cc1cccc(NC(=O)COc2ccccc2C)n1 as the compound, how does the inhibition read?
Its inhibition is 1.07% (active).

Which inhibition does the source give for CCCCN1C(=O)/C(=C/C=C2/C=Cc3ccccc3N2CC)SC1=S here?
The inhibition was 1% (active).

With Cc1nc2sc(C(c3ccco3)N3CCC4(CC3)OCCO4)c(O)n2n1 (stereo not given) as the compound, how does the inhibition read?
The inhibition was -0.06%.

For Cc1ccc(C(=O)NCC(=O)OCc2nnc(-c3ccccc3)o2)cc1, which inhibition is on record?
The inhibition was 0.08%.

With CN1C(=O)/C(=C/c2ccco2)SC1=Nc1cccc(C(=O)O)c1 as the compound, how does the inhibition read?
Its inhibition is -0.02%.

Which inhibition does the source give for Cc1c(CCO)sc[n+]1CC(=O)OC12CC3CC(CC(C3)C1)C2 here?
Its inhibition is -0.46%.

For COc1ccc(/C=C/C(=O)OCC(=O)Nc2cccc(Oc3ccccc3)c2)c(OC)c1, which inhibition is on record?
The inhibition was -0.02%.

With CCOC(=O)C1CCN(C(c2cc3cc(C)cc(C)c3[nH]c2=O)c2nnnn2C2CCCCC2)CC1 (stereo not given) as the compound, how does the inhibition read?
Its inhibition is 0.07%.

For Cc1ccc(C(=O)NCC(c2cccs2)N(C)C)cc1S(=O)(=O)N1CCOCC1 (stereo not given), which inhibition is on record?
The inhibition was 0.37%.

Which inhibition does the source give for COc1ccc(C(=O)C2CCCN(Cc3ccc4nonc4c3)C2)c(C)c1 (stereo not given) here?
The inhibition was 0.05%.

For O=C(NCC1CCCO1)c1ccccc1-c1nc(-c2ccccc2Cl)no1 (stereo not given), which inhibition is on record?
The inhibition was -0.05%.

With CCC(=O)Nc1ccc(S(=O)(=O)Nc2c(NC)c3ccccc3oc2=O)cc1 as the compound, how does the inhibition read?
Its inhibition is 0.02%.

For CCOC(=O)c1c(NC(=S)NC(=O)c2ccco2)sc2c1CCCC2, which inhibition is on record?
Its inhibition is 1.02% (active).

For CC[n+]1cc(C)ccc1/C=C/c1ccc(N(C)C)cc1, which inhibition is on record?
The inhibition was 5.98% (active).

With Brc1cnc2ccccc2c1N1CCCCC1 as the compound, how does the inhibition read?
The inhibition was 0.04%.

Which inhibition does the source give for CSCC(NS(=O)(=O)c1ccc(C)cc1)C(=O)O (stereo not given) here?
The inhibition was -0.01%.

With CCCCN(C(=O)C(CCSC)N1C(=O)c2ccccc2C1=O)c1c(N)n(CCC)c(=O)[nH]c1=O (stereo not given) as the compound, how does the inhibition read?
The inhibition was -0.17%.

Which inhibition does the source give for COC(C(=O)Nc1ccc(C(C)=O)cc1)c1ccccc1 (stereo not given) here?
Its inhibition is -0.08%.

With COc1ccc(-n2nnc3c(=O)n(CC(=O)N4CCC(Cc5ccccc5)CC4)cnc32)cc1 as the compound, how does the inhibition read?
The inhibition was 0.1%.

For CCOC(=O)N1CCN(S(=O)(=O)c2ccc(C(=O)Nc3ccc(F)cc3F)cc2)CC1, which inhibition is on record?
Its inhibition is -0.12%.

With CC(/C=C/c1ccccc1)=N\NC(=O)C1CC1(C)c1ccccc1 (stereo not given) as the compound, how does the inhibition read?
The inhibition was 2.26% (active).

With CC(C)N(c1ccccc1)c1ncnc(NCCC(=O)O)c1[N+](=O)[O-] as the compound, how does the inhibition read?
The inhibition was 0.29%.

With CCN(CC(=O)Nc1c(F)cccc1F)C(=O)c1cnc(C)cn1 as the compound, how does the inhibition read?
Its inhibition is -0.12%.

Which inhibition does the source give for CCCc1ccc(OCC(O)CN2CCN(C(=O)OCC)CC2)cc1 (stereo not given) here?
The inhibition was 0.15%.

For O=C(OCC(=O)c1c[nH]c2ccccc12)c1cccc(O)c1, which inhibition is on record?
Its inhibition is 0.55%.

For COc1cccc(NC(=O)CN(C)C(=O)/C=C/c2cc(OC)ccc2OC)c1, which inhibition is on record?
The inhibition was 15.2% (active).

With CCN1CCN(c2ccc(S(=O)(=O)N3CCCCC3)cc2NC(=O)Cc2c(Cl)cccc2Cl)CC1 as the compound, how does the inhibition read?
Its inhibition is -0.36%.

For Cc1nc2c(C(=O)NCc3ccc4c(c3)OCO4)c[nH]n2c(=O)c1Cc1ccccc1F, which inhibition is on record?
The inhibition was 0.63% (active).

With CCOC(=O)CNC(=O)CSc1nnnn1-c1cc(C)ccc1C as the compound, how does the inhibition read?
Its inhibition is 0.92% (active).

For COc1cccc(OC)c1C(=O)Nc1sc2c(c1C(N)=O)CCCC2, which inhibition is on record?
Its inhibition is -0.23%.

For S=c1[nH]nc(-c2ccncc2)n1/N=C/c1ccccc1Cl, which inhibition is on record?
The inhibition was 0.13%.

For Cc1cc(-c2ccc(S(=O)(=O)N3CCc4ccccc4C3)s2)on1, which inhibition is on record?
Its inhibition is -0.2%.

With O=C(COc1ccc(/C=N/NC(=O)c2ccc(O)cc2)cc1)Nc1ccc([N+](=O)[O-])cc1 as the compound, how does the inhibition read?
The inhibition was -0.1%.

For CC(/C=C/c1ccco1)=N/NC(=O)C1COc2ccccc2O1 (stereo not given), which inhibition is on record?
The inhibition was 0.12%.

Which inhibition does the source give for O=C(N/N=C\c1cc2c(cc1Cl)OCO2)c1ccc(Br)s1 here?
Its inhibition is 0.06%.

With Cc1cc(N(C)C)cc(C)[n+]1[O-] as the compound, how does the inhibition read?
Its inhibition is -0.18%.

With CSCCC(NC(=O)COc1ccccc1)C(=O)OCCOc1ccc(Br)cc1 (stereo not given) as the compound, how does the inhibition read?
The inhibition was 0.49% (active).

Which inhibition does the source give for COc1ccc(C(=O)NC(=S)Nc2ccc(N3CCCC3)cc2)cc1OC here?
Its inhibition is 6.65% (active).

With CC1CC(C)CN(C(=O)C2CC(=O)N(c3ccc(F)cc3)C2)C1 (stereo not given) as the compound, how does the inhibition read?
The inhibition was -0.06%.

Which inhibition does the source give for CCCc1nc(-c2ccccc2O)n(-c2ccccc2)n1 here?
The inhibition was 0.2%.
